Rows were chosen to be rich in hits. Some 5% of all compounds tested hit in one or more screens of this group.
TbPYK inhibitor: T. brucei pyruvate kinase inhibition | Potency, µM (series often up to 76.8 µM), inactives show at the highest dose activity, negative = inhibition, usual class: inhibitors | Q57TT1 | AID 624173 | 0.12% of 410,000 active | TbPYK enzyme, Kinase-Glo Plus ATP luminescence, 45 min; further: potency means the concentration at half of the fitted maximal effect; nearly all actives have a fitted effect of over 50% in size
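Quantitative HTS: titrated library compounds versus trypanosomal pyruvate kinase in TEA buffer (pH 7.2) containing KCl, MgCl2, BSA and Tween-20. Reactions were initiated with ADP, 130 uM final. Kinase-Glo Plus luminescence was read after 45 min at RT.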
VACV mCherry inh: vaccinia inhibition (mCherry reporter); Vaccinia virus mCherry reporter infection, fluorescence; Potency, µM (titrated, usually from 36.5 µM), without a hit: at the top dose activity change, negative = inhibition, most hits filed as inhibitors; 0.63% of 310,000 active; AID 720579; calls by dose curve; tested in A549 cells; further: potency means the concentration at half of the fitted maximal effect; nearly all actives have a fitted effect of over 35% in size
VACV Venus inh: vaccinia inhibition (Venus reporter). Vaccinia virus Venus reporter expression, fluorescence. Potency, µM (highest dose often 36.5 µM), for the others: at the top dose activity change, negative = inhibition, usual class: inhibitors. 0.46% of 330,000 active; calls by dose curve; tested in A549 cells; further: potency means the concentration at half of the fitted maximal effect; nearly all actives have a fitted effect of over 30% in size
HCMV inh: inhibitors of human cytomegalovirus; 4.5% of 410,000 active; HFF cells, HCMV-luciferase reporter, 72 h; active compounds read low; activity change, negative = inhibition, % at 57.5 µM; in the data active means activity change below about -60%; inconclusive means no clear call, values can overlap the other calls; inactive means above about -39%
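Steps: HFFs plated, 16 h 37C; compounds added; HCMV-luciferase added to MOI 1 PFU/cell; 72 h 37C; OneGlo reagent, 5 min room temperature; luminescence read, normalized to controls.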
LmPK inhibitor: LmPK (Leishmania mexicana) enzyme inhibition; 0.37% of 290,000 active; Q27686; purified LmPK, Kinase-Glo ATP luminescence, 1 h; Potency, µM (highest dose often 57.5 µM), for inactives: at the highest dose activity change, negative = inhibition, most hits filed as inhibitors; further: potency means the concentration at half of the fitted maximal effect
Target sequence (Q27686 whole entry, looked up): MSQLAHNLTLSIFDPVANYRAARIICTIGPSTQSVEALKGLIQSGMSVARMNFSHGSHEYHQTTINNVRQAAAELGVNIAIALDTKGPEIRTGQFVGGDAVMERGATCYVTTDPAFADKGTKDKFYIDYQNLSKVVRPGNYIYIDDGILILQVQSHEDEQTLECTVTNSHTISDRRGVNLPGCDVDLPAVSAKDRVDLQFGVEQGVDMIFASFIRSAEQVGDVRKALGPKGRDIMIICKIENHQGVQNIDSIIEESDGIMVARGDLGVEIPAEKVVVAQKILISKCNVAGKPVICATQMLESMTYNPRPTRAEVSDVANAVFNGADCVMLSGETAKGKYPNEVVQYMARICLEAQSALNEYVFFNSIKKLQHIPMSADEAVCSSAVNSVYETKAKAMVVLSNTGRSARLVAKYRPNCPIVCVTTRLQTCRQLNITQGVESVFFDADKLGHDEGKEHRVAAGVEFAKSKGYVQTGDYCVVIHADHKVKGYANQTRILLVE
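Screened at intermediate enzyme activity to detect both inhibitors and activators: LmPK at 0.1 nM, with a 0.5 nM enzyme column as activation reference. PEP 0.5 mM, ADP 0.1 mM; ATP detected by luminescence after 1 h.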
Active calls of the source: *; i = inactive; ? = inconclusive; · = no result given; + = active, no number; [ ] = remark or other dose. Unless noted, the call rests on the fitted dose curve; in most records, active means well fitted curve in the direction sought with a large enough effect; inconclusive means small, poorly fitted or top-dose-only effect, or another doubt; inactive means no such curve, though single readings can be large; an effect the other way counts as inactive or inconclusive. On the % scale 0 is the no-effect control and ±100 the full control effect.

SMILES | TbPYK inhibitor | VACV mCherry inh | VACV Venus inh | HCMV inh | LmPK inhibitor
Cc1cccn2cc(-c3ccc(F)cc3)nc12 | -12.1% | · | · | -27.7 | 15.8µM*
CC(C)C[C@@H](CN1CCCC1CN1C(=S)NC[C@@H]1Cc1ccc(O)cc1)N1C[C@H](Cc2ccccc2)N(CC2CCCCC2)C1=S (stereo not given in full) | -2.5% | -29.9% | ? | -70.5* | ·
O=C(O)c1cccc(COc2ccc3c(c2)CCC3)c1 | -9.8% | -14.9% | 6.9% | 0.0 | ?
COc1ccc2cc(CN(CC3CCCO3)C(=S)Nc3ccccc3)c(=O)[nH]c2c1 (stereo not given) | 3.9% | -13.2% | ? | -72.8* | 3.1%
Cc1c(CCC(=O)O)c(=O)oc2cc3occ(-c4ccc(Br)cc4)c3cc12 | -11.7% | ? | -11.7% | -62.1* | -0.9%
COc1ccc(-c2nc3c(n2O)CCc2c-3no[n+]2[O-])cc1 | 1.0% | -10.1% | 1.3% | -68.3* | 0.3%
COc1ccc(N(Cc2cc3ccccc3[nH]c2=O)C(=O)C2CCCO2)cc1 (stereo not given) | -0.3% | · | -11.5% | -64.7* | 3.1%
Cn1nc(C(F)(F)F)c(C#N)c1N1CCN(c2ccc(F)cc2)CC1 | -2.3% | · | -27.4% | -72.6* | 0.3%
COC(=O)[C@@]1(Cc2ccc(OC)cc2)[C@H]2c3cc(C(=O)N4CCCC4)n(Cc4ccc(S(C)(=O)=O)cc4)c3C[C@H]2CN1C(=O)c1ccccc1 | -8.6% | i | -6.4% | -65.5* | ·
Cc1ccc(C)c(N2CCN(S(=O)(=O)c3ccc4c(c3)CC(C)N4C(=O)C3CC3)CC2)c1 (stereo not given) | 4.2% | -13.7% | -3.2% | ? | 5.1%
CC(C)OCCCNc1nc(-c2ccccc2)nc2ccccc12 | -1.4% | · | · | -18.1 | -3.2%
CC(=O)C1=C(C)NC(SCC(=O)c2ccc(Cl)cc2)=C(C#N)C1CC(C)C (stereo not given) | -29.3% | -23.8% | -6.1% | ? | -0.8%
COc1ccc(NC2=Nc3ccccc3N[C@@]23C[C@H]2CCCC(=O)N4CC[C@@H](C3)[C@@H]24)cc1 | -9.5% | -24.2% | -7.6% | 18.1 | ·
S=C(NCC1CCCO1)N1CCN(c2nc(-c3ccc(Cl)cc3)cs2)CC1 (stereo not given) | -1.8% | ? | ? | -63.2* | -3.9%
COc1cc(/C=C(/C)[N+](=O)[O-])ccc1OCc1ccccc1Cl | -18.0% | ? | 11.2µM* | · | 1.4%
NS(=O)(=O)c1ccc(NC2=CC(=O)C(=O)c3ccccc32)cc1 | -11.8% | -22.0% | ? | 49.9 | -7.0%
COC(=O)c1cn(-c2ccccc2)nc1-c1ccc(OC)c(OC)c1 | -1.9% | · | · | -7.0 | 3.0%
COc1ccc(/C=C2\SC(=S)N(CCCC(=O)N3CCN(C)CC3)C2=O)cc1 | -1.8% | -19.5% | -26.6% | -77.3* | -11.8%
COc1ccc(S(=O)(=O)Nc2ccc(F)cc2)cc1N(C)S(=O)(=O)c1ccc(Cl)cc1 | 3.0% | ? | ? | -71.8* | 5.7%
CC1=C/C(=C(\c2cc(C)c(O)c(Br)c2)c2ccccc2S(=O)(=O)O)C=C(Br)C1=O | ? | · | · | 0.4 | 7.94µM*
Cn1nnnc1Sc1ncnc2scc(-c3ccc(Br)cc3)c12 | 2.7% | · | · | -98.0* | ·
Cc1cccc(-c2cc(NC(=O)COc3ccccc3F)n(-c3ccccc3)n2)c1 | 0.7% | ? | -29.0% | 53.6 | ·
COc1ccc2nc(-c3cccc(N)c3)[nH]c2c1 | -7.5% | · | -24.8% | 39.9 | 22.4µM*
Cc1ccccc1C(=O)Nc1ccc2c(c1)CCCN2C(=O)c1cccs1 | -19.7% | -18.0% | 15.0% | + | -17.6%
COc1cccc(/C=N/N2CCN(c3ccc(Cl)cc3)CC2)c1OC | 2.0% | · | · | -69.2* | 10.6%
SMILES | TbPYK inhibitor | VACV mCherry inh | VACV Venus inh | HCMV inh | LmPK inhibitor
Cc1cc(C)n2c(Nc3ccc4c(c3)OCCO4)c(-c3ccc(Cl)cc3)nc2n1 | 1.2% | i | -6.2% | 17.6 | ·
Cc1ccc(Cl)cc1N1CCN(c2cccc[n+]2C)CC1 | -5.2% | -26.8% | -21.3% | -92.6* | -2.1%
COc1ccc(CCNC(=O)c2cnc3sc(N4CCC(C)CC4)nn3c2=O)cc1OC | -4.1% | -4.4% | -18.9% | 4.1 | ·
CC(C)CN=C(NS(=O)(=O)c1ccccc1)C(Cl)(Cl)Cl | -7.6% | ? | ? | -99.5* | 3.8%
C/C=C/C(=O)OCC(=O)Nc1ccc(SC(F)F)cc1 | 1.4% | -19.8% | -15.0% | -76.2* | -7.5%
CCCNC(=S)N1CCN(c2nc(-c3cccc(OC)c3)cs2)CC1 | -22.8% | -11.5% | -19.8% | -33.7 | -5.5%
Cc1ccc(N(Cc2cccs2)C(=O)c2ccccc2[N+](=O)[O-])cc1 | 1.6% | -11.0% | -17.8% | ? | ·
COc1ccccc1-n1c(/C=C/c2ccccn2)nc2ccccc2c1=O | 1.6% | ? | ? | -101.1* | -0.4%
COc1cc(OC)nc(Nc2nc(C(N)Cc3ccc(C(F)(F)F)cc3)cs2)n1 (stereo not given) | -6.6% | ? | ? | -85.2* | ·
CCCC(=O)Oc1ccc2c(C)cc(=O)oc2c1 | -11.2% | -18.3% | -5.6% | 5.0 | 1.2%
COc1ccc(N2CCN(Cc3cc(=O)oc4cc(-c5ccccc5)c(O)cc34)CC2)cc1 | -5.1% | · | -21.7% | -79.9* | 0.0%
Cc1ccc(NC(=O)CN(C)C(=O)Cc2ccc(Cl)c(Cl)c2)cc1 | -4.6% | -8.0% | -19.0% | 7.1 | 11.3%
Cc1ccc(-c2cc(C(=O)Nc3nccs3)c3ccccc3n2)c(C)c1 | 3.4% | i | -15.9% | -87.1* | -0.7%
Cc1oc(-c2ccccc2Cl)nc1CSCC(=O)NC1CCCC1 | -7.6% | i | -22.0% | -74.9* | -6.5%
Cc1cccc(C(=O)N2[C@@H](C(C)C)COc3cc(Br)ccc3S2(=O)=O)c1 | 1.3% | ? | -27.0% | -1.4 | ·
Cc1cccc(NC(=O)c2c(NC(=O)C(F)(F)F)sc3c2CCCCC3)c1 | 2.9% | ? | ? | -100.1* | ·
CC1=C(CC(=O)O)c2cc(F)ccc2/C1=C\c1ccc(S(C)=O)cc1 (stereo not given) | 0.1% | -6.8% | -12.0% | ? | -6.9%
C[C@@]12C(=O)N(c3cccc(F)c3)C(=O)N1[C@@H]1c3ccccc3OC[C@@H]1[C@H]2c1ccccc1 | -1.6% | -10.2% | -8.6% | -100.8* | ·
CCOc1cccc2cc(-c3csc(NC(=O)CCC(=O)NCCCN4CCC(C)CC4)n3)c(=O)oc12 | · | · | · | · | -2.2%
Clc1ncccc1-c1nnn(-c2ccccc2)n1 | -11.4% | i | -1.1% | 105.1 | 15.8µM*
CCCCC(=O)OCC(=O)c1ccc(OCC)cc1 | -2.6% | -10.2% | -2.2% | 9.6 | -25.6%
COc1ccc(-c2noc3c2-c2nc(-c4ccccc4F)sc2CC3)cc1 | 4.1% | -28.0% | -23.3% | -16.3 | -8.1%
CCN(CC)c1ncnc2c1ncn2[C@H]1CN(CCOC)C[C@@H](CO)O1 | -9.3% | 3.2% | 4.5% | 74.4 | ·
Cc1ccc(-c2c[n+](CC(=O)c3ccc(Br)cc3)c3n2CCCCC3)cc1 | -1.9% | -26.6% | -13.9% | -88.2* | -0.3%
CC(C)(C)C1=CC(=O)C(=O)C(C(C)(C)C)=C1 | 8.91µM* | · | · | · | 14.1µM*
Cc1csc2ncnc(N3CCN(C(=O)Nc4ccc(OC(F)(F)F)cc4)CC3)c12 | 3.0% | · | · | -63.6* | -1.4%
Cc1ccc(-c2ccc(CN3C(CC(C)C)C(=O)N(Cc4cn(Cc5ccco5)nn4)CCS3(=O)=O)cc2)cc1 (stereo not given) | 6.3% | -3.1% | -2.5% | -6.9 | ·
Cc1nonc1NC(=O)CSc1nc(C23CC4CC(CC(C4)C2)C3)nc2ccccc12 | 2.5% | · | · | -68.8* | -1.3%
O=C(N1CCN(CCO)CC1)N1c2ccccc2C=Cc2ccccc21 | 1.1% | -3.3% | -16.9% | 91.1 | -1.7%

High-throughput results from PubChem BioAssay.
